Assay results from PubChem BioAssay (EPA / NIEHS).
Records with an inconclusive call do not appear. Some structures have more than one record in an assay (separate samples or runs), and their calls can disagree. Activity calls are given as the source filed them. Rule for the calls: active = hit-call score of the fitted dose curve at least 0.9, where 1 is the maximum; inconclusive = response in the unintended direction; inactive = score below 0.9.

test: TOX21_p53_BLA_p3_viability: Viability Assessment in the Tox21 HCT-116 p53 Agonism Beta-lactamase Assay, Phase 3 (AID 2283593);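 note: cells exposed to compound for 16 h before reading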
Text: TOX21_p53_BLA_p3 is a cell-based, single-readout assay that uses HCT116, a human intestinal cell line, […] in a 1536-well plate.TOX21_p53_BLA_p3_viability is an assay readout measuring cellular ATP content and detected with CellTiter-Glo Luciferase-coupled ATP quantitation.TOX21_p53_BLA_p3_viability used a type of viability reporter where loss-of-signal activity can be used to understand changes in the cell viability. Furthermore, this assay endpoint can be referred to as a secondary readout, because this assay has produced multiple assay endpoints where this one serves a viability function. To generalize the intended target to other relatable targets, this assay endpoint is annotated to the cell cycle intended target family, where the subfamily is cytotoxicity.
Thawing Method: Place 14 mL of pre-warmed thaw medium into a 15 mL of conical tub. Remove the vial of cells to be thawed from liquid nitrogen and thaw rapidly by placing at 37C in a water bath with gentle agitation for 1-2 minutes. Decontaminate the vial by wiping with 70% ethanol before opening in a biological safety cabinet. Transfer the vial contents drop-wise into 14 mL of thaw medium in a sterile 15-mL conical tub. Centrifuge cells at 900 rpm for 4 minutes and resuspend in thaw medium. Transfer contents to the T75 tissue culture flask containing Thaw Medium and place flask in a humidified 37C/5% CO2 incubator. Switch to growth medium at first passage.Propagation Method: Aspirate medium, rinse once in DPBS, add 0.25% Trypsin/EDTA and swirl to coat the cell evenly. Add an equal volume of Growth Medium to inactivate Trypsin after 2-3 minutes incubation at 37C. Centrifuge cells at 900 rpm for 4 minutes and resuspend in growth medium. Cell should be passage or fed at least twice a week.Assay Protocol: Harvest cells from culture in growth medium and resuspend in assay medium. 2.2 Dispense 4000 cells/5 uL/well into 1536-well black/clear bottom plates using a Multidrop dispenser. After the cells were incubated at 37C for 5 hours, 23 nL of compounds dissolved in DMSO were transferred to the assay plate by a PinTool resulting in a 217-fold dilution. Incubate the plates for 16 hours at 37C, 5% CO2. Add 1 uL of 6X LiveBLAzer FRET B/G (CCF4-AM) Substrate Mixture to each well using a BioRAPTR dispenser and incubate the plates at room temperature for 2 hours. Measure fluorescence intensity at 460 and 530 nm emission and 405 nm excitation by an Envision detector. Data is expressed as the ratio of 460nm/530nm emissions. Add 4 uL of Cell-titer Glo to each well using BioRAPTR and incubate the plates at room temperature for […]. For cell viability readout that measures cytotoxicity, 4 ul/well of CellTiter-Glo reagent was added into the assay plates using a Flying Reagent Dispenser. After 30 min incubation at room temperature, the luminescence intensity in the plates was measured using a ViewLux plate reader.

Row | SMILES | outcome | AC50
1 | CC(=O)N[C@@H](CCC(N)=O)C(=O)O | inactive | –
2 | CC1(C)S[C@@H]2[C@H](N3C(=O)C(c4ccccc4)NC3(C)C)C(=O)N2[C@H]1C(=O)O (stereo not given in full) | inactive | –
3 | C[C@@H]1C[C@H]2[C@@H]3C[C@H](F)C4=CC(=O)C(Cl)=C[C@]4(C)[C@@]3(F)[C@@H](O)C[C@]2(C)[C@@]1(O)C(=O)CO | inactive | –
4 | C=C[C@]1(C)C[C@@H](OC(=O)CSCCN(CC)CC)[C@]2(C)[C@H](C)CC[C@]3(CCC(=O)[C@H]32)[C@@H](C)[C@@H]1O | inactive | –
5 | NC(=O)C(c1ccccc1)(c1ccccc1)[C@@H]1CCN(CCc2ccc3c(c2)CCO3)C1 | inactive | –
6 | NC1CCN(c2cccc(Cl)n2)CC1 | inactive | –
7 | COC(=O)C1=C(C)NC(C)=C(C(=O)O[C@@H]2CCCN(Cc3ccccc3)C2)[C@@H]1c1cccc([N+](=O)[O-])c1 | inactive | –
8 | C#C[C@]1(OC(C)=O)CC[C@H]2[C@@H]3CCC4=C[C@@H](OC(C)=O)CC[C@@H]4[C@H]3CC[C@@]21C | inactive | 37.3 µM (active)
9 | Nc1nc2ccc(OC(F)(F)F)cc2s1 | inactive | –
10 | CC1(C)C[C@@H]1C(=O)N/C(=C\CCCCSC[C@H](N)C(=O)O)C(=O)O | inactive | –
11 | Oc1ccc(Oc2ccccc2)cc1 | inactive | –
12 | FC(F)(F)c1ccc(Cl)cc1Cl | inactive | –
13 | OCCN1CCN(CC/C=C2/c3ccccc3Sc3ccc(Cl)cc32)CC1 | inactive | –
14 | CCOC(=O)OCC/C(SC(=O)OCC)=C(\C)N(C=O)Cc1cnc(C)nc1N | inactive | –
15 | C[C@@H]1C[C@H]2O[C@@]3(O[C@@H]2C(C)(C)O)[C@H](O)[C@@]2(C)[C@@H]4CC[C@H]5C(C)(C)[C@@H](O[C@@H]6OC[C@@H](O)[C@H](O)[C@H]6O)CC[C@@]56C[C@@]46CC[C@]2(C)[C@@H]13 | inactive | –
16 | CC(C)CC(=O)CC(C)C | inactive | –
17 | CCCCCCCCCCC[C@@H](C[C@@H]1OC(=O)[C@H]1CCCCCC)OC(=O)[C@H](CC(C)C)NC=O | inactive | –
18 | O=C(O)CCC(=O)Nc1ccc(S(=O)(=O)Nc2nccs2)cc1 | inactive | –
19 | CCCC(=O)CC | inactive | –
20 | O=C1C(=O)c2ncccc2-c2cccnc21 | inactive | –

Row | SMILES | outcome | AC50
21 | COc1ccc(C(=O)c2ccc(C)cc2)c(O)c1 | inactive | –
22 | COc1ccc2c(=O)c(C)c(-c3ccccc3)oc2c1CN(C)C | inactive | –
23 | [O-][N+](=Nc1ccccc1)c1ccccc1 | inactive | –
24 | C[C@@H]1O[C@@H]1P(=O)(O)O | inactive | –
25 | OCC(O)[C@@H](O)[C@H](O)[C@H](O)CO[C@H]1O[C@H](CO)[C@@H](O)[C@H](O)[C@H]1O (stereo not given in full) | inactive | –
26 | C[C@H]1C[C@H]2[C@@H]3CCC4=CC(=O)C=C[C@]4(C)[C@@]3(F)[C@@H](O)C[C@]2(C)[C@@]1(O)C(=O)CO | inactive | –
27 | CO[C@@H]1[C@@H](O[C@@H]2O[C@H](C)[C@@H](O[C@H]3C[C@@](C)(O)[C@@H](OC(=O)CC(C)C)[C@H](C)O3)[C@H](N(C)C)[C@H]2O)[C@@H](CC=O)C[C@@H](C)C(=O)/C=C/C2OC2C[C@@H](C)OC(=O)C[C@H]1OC(C)=O (stereo not given in full) | inactive | –
28 | Nc1ccncc1N | inactive | –
29 | COc1cc2c3cc1Oc1cc(ccc1O)C[C@@H]1c4c(cc(OC)c(O)c4Oc4ccc(cc4)C[C@@H]3N(C)CC2)CC[N+]1(C)C | inactive | –
30 | Cc1cccc(C)c1NC(=O)CC12CCCN1CCC2 | inactive | –
31 | NC(N)=NCc1cccc(I)c1 | inactive | –
32 | C=CCCC=C | inactive | –
33 | COc1cc(C(=O)NS(=O)(=O)c2ccccc2C)ccc1Cc1cn(C)c2ccc(NC(=O)OC3CCCC3)cc12 | – | 7.45 µM (active)
34 | Cc1cc(C)c(NC(=O)CN(CC(=O)O)CC(=O)O)c(C)c1Br | inactive | –
35 | CC(C)(C)NCC(O)c1ccc(O)c(CO)c1 (stereo not given) | inactive | –
36 | NC(=O)[C@@H]1CCCN1C(=O)[C@H](Cc1cnc[nH]1)NC(=O)[C@@H]1CCC(=O)N1 | inactive | –
37 | Cc1ccc(O)c(O)c1 | – | 41.5 µM (active)
38 | C=C(C)c1ccccc1 | inactive | –
39 | C[N+]1(C)CCC(OC(=O)C(O)(c2ccccc2)C2CCCC2)C1 (stereo not given) | inactive | –
